# Shown are actives, neighbours in structure and some others; about 10% of the full set was active somewhere.
# NIH3T3 tox = NIH 3T3 cell cytotoxicity | NIH 3T3 viability, CellTiter-Glo ATP luminescence, 48-72 h | Potency, µM (top dose mostly 96.7 µM), for inactives: at the highest dose activity change, negative = cytotoxicity, most hits filed as inhibitors | 4.3% of 94,000 active; note: % is set by controls: 0 for no effect and ±100 for the full control effect; nearly all actives have a fitted effect of over 55% in size
#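 Viability of NIH 3T3 cells after 48 or 72 hr compound treatment at 37 °C was assessed by CellTiter-Glo, with luminescence imaged following a 10 min room-temperature step.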
# GPT2 inh = inhibitors of human GPT2 alanine aminotransferase; Q8TD30; Recombinant GPT2, coupled pyruvate oxidase/HRP Amplex Red fluorescence; Potency, µM (titrated, usually from 57.7 µM), for the others: top-dose activity change, negative = inhibition, actives largely listed as inhibitors; 0.25% of 100,000 active; AID 1671188; note: % is set by controls: 0 for no effect and ±100 for the full control effect; nearly all actives have a fitted effect of over 60% in size
# Target sequence (Q8TD30 whole entry, looked up): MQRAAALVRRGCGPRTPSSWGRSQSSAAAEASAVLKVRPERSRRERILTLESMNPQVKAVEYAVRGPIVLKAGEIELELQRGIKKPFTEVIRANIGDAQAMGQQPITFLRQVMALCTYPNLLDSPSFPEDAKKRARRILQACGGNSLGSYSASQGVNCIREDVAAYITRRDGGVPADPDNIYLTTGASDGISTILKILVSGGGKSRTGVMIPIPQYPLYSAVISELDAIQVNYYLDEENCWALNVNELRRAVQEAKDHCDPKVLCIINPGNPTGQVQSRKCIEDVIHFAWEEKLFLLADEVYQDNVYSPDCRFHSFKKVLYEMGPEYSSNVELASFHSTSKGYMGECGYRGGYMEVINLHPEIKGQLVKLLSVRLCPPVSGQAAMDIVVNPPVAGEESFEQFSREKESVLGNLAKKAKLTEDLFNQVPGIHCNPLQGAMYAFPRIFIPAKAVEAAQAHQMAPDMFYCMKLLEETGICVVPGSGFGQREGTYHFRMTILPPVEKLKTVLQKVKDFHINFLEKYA
#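 Inhibition is scored from Amplex Red fluorescence generated when pyruvate oxidase and HRP act on pyruvate released by GPT2. Reactions contain 10ng/uL enzyme, 250uM a-KG and 2mM L-alanine and run 30 min at room temperature.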
# FLuc inh = Photinus pyralis luciferase inhibition | P08659 | purified P. pyralis luciferase, luminescence, biochemical | Potency, µM (titrated, usually from 115 µM), hits mostly inhibitors | 2.5% of 76,000 active; note: % is set by controls: 0 for no effect and ±100 for the full control effect; nearly all actives have a fitted effect of over 65% in size
#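 Purified P. pyralis luciferase (10nM final) in 50mM Tris acetate pH 7.5, 10mM Mg acetate, 0.01% Tween-20, 0.05% BSA with 10uM D-luciferin and 10uM ATP. Compounds titrated qHTS. Luminescence imaged on CCD.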
# NPR1 antag = human Npr1 receptor antagonism; HEK293 hNpr1 GloSensor cGMP, ANP-stimulated luminescence; Potency, µM (doses to about 46.3 µM), inactives show at the top dose activity change, negative = inhibition, hits mostly inhibitors; 1.6% of 76,000 active; AID 1347048; calls by dose curve; note: % is set by controls: 0 for no effect and ±100 for the full control effect; nearly all actives have a fitted effect of over 60% in size
#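 HEK293 cells stably expressing human Npr1 and cGMP GloSensor pGS-40F, loaded 2 h with 2% GloSensor reagent, given compound 30 min at room temperature. Luminescence read before and 20 min after 0.1 nM hNppA.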
# HEK293 tox = kills HEK 293 cells; HEK 293 viability, ATP luminescence (CellTiter-Glo), 48-72 h; Potency, µM (highest dose often 115 µM), for inactives: at the highest dose activity change, negative = cytotoxicity, hits mostly inhibitors; 6.6% of 94,000 active; AID 1345083; note: % is set by controls: 0 for no effect and ±100 for the full control effect; nearly all actives have a fitted effect of over 60% in size
#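 Cytotoxicity was scored by loss of ATP-coupled luminescence (CellTiter-Glo) in HEK 293 cells. Compound treatment ran 48 or 72 hr at 37 degree Celsius, 5% CO2, 95% humidity.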
# NPR1 antag cnf = confirmation of human Npr1 natriuretic peptide receptor antagonists. shares compounds with NPR1 antag. HEK293 hNpr1 cGMP GloSensor luminescence, ANP-stimulated. Potency, µM (doses to about 57.6 µM), for the others: at the top dose activity change, negative = inhibition, hits mostly inhibitors. 76% of 1,400 active. AID 1347044; calls by dose curve; note: nearly all actives have a fitted effect of over 70% in size
# Npr2 selectivity = hNpr2 antagonism, selectivity versus Npr1. shares compounds with NPR1 antag. HEK293 hNpr2 GloSensor cGMP luminescence, CNP-stimulated. Potency, µM (series often up to 57.6 µM), for the others: at the top dose activity change, negative = inhibition, hits mostly inhibitors. 67% of 1,400 active. AID 1347046; calls by dose curve; note: nearly all actives have a fitted effect of over 70% in size
# FLuc inh counter = counter-screen for Npr1 antagonists: firefly luciferase inhibitors | shares compounds with NPR1 antag | purified FLuc enzyme, luminescence, Km substrate | Potency, µM (doses to about 57.6 µM), for inactives: at the top dose activity change, negative = inhibition, usual class: inhibitors | 0.7% of 1,400 active | AID 1347047; note: 0% is about no effect
# GloSensor ctrl = counter-screen for Npr1 antagonists: GloSensor control cell line. shares compounds with NPR1 antag. HEK293 GloSensor cGMP, SNP-stimulated, luminescence. Potency, µM (titrated, usually from 57.6 µM), for inactives: top-dose activity change, negative = inhibition, hits mostly inhibitors. 69% of 1,400 active. AID 1347051; calls by dose curve; note: % is set by controls: 0 for no effect and ±100 for the full control effect; nearly all actives have a fitted effect of over 70% in size
# Active calls of the source: *; i = inactive; ? = inconclusive; nt = not tested or not shown; [ ] = another dose, or the depositor's remark. Unless noted, calls come from the whole dose curve; as a rule, active = well fitted curve in the direction sought with a large enough effect; inconclusive = small, poorly fitted or top-dose-only effect, or another doubt; inactive = no such curve, though single readings can be large; an effect the other way counts as inactive or inconclusive. Potency is the fitted concentration of half-maximal effect.
SMILES,NIH3T3 tox,GPT2 inh,FLuc inh,NPR1 antag,HEK293 tox,NPR1 antag cnf,Npr2 selectivity,FLuc inh counter,GloSensor ctrl
COc1ccc(CNC(=O)CC[C@H]2CNC(=O)[C@@H]3[C@@H](CCN3Cc3ccccc3)N2C)cc1,-12%,?,i,2%,-8%,nt,nt,nt,nt
CN(C)c1ccc(CN2CCC3(CC2)CC(=O)c2ccccc2O3)cc1,-6%,i,i,13%,-7%,nt,nt,nt,nt
COC(=O)c1ccc(CN2C(=O)[C@@H]3C[C@@H](O)CN3C3(CN(CC4CCCCC4)C3)C2=O)cc1,i,-4%,i,2%,i,nt,nt,nt,nt
NC1(Cc2cc(C(=O)N3CCCCC3)on2)COC1,-10%[230 µM],i,i,4%[70.6 µM],-5%[230 µM],nt,nt,nt,nt
COc1cccc(CN2CCc3c(cc(C(=O)NCc4cccs4)n3C)C2)c1,?,i,i,-2%,?,nt,nt,nt,nt
O=C1C2CN(S(=O)(=O)c3ccccc3)CCN2CCS(=O)(=O)N1C1CC1 (centres undefined),-1%,0%,nt,nt,-1%,nt,nt,nt,nt
COc1ccc2nc(C[C@@H]3C[C@@H](C(C)C)[C@H](CNC(=O)COCC(=O)O)C=C3C)[nH]c2c1,-13%[174 µM],1%[88.5 µM],i,-5%[70.6 µM],i,nt,nt,nt,nt
O=C(c1cc(F)ccc1F)N1CCC2(CC1)N=C(c1ccc(Cl)cc1)NO2,?,i,i,16µM*,?,24µM*,22µM*,-3%,24µM*
COc1ccc(NC(=O)C2CCN(c3cc(C(F)(F)F)ncn3)CC2)cc1,-21%,2%,i,?,-25%,nt,nt,nt,nt
Cc1ccc(CNC(=O)N2CCC(c3noc(-c4ccccc4)n3)C2)cc1 (centres undefined),?,4%,i,18µM*,40µM*,?,24µM*,0%,24µM*
N#Cc1cccc(NC(=O)O[C@@H]2CO[C@H]3[C@@H]2OC[C@@H]3Nc2nccc(-c3cccc(F)c3)n2)c1,22µM*,?,i,11µM*,10µM*,19µM*,19µM*,1%,19µM*
O=C(c1ccc2c(c1)OCO2)N1CCN(c2cc(-c3ccc(Cl)cc3)[nH]n2)CC1,?,-6%,i,?,?,24µM*,?,-11%,24µM*
Cc1ccc(NC(=O)c2cn3cc(-c4ccc(C)cc4)sc3n2)cc1,-15%,i,nt,nt,-11%,nt,nt,nt,nt
O=c1c2c3c(nn2ccn1Cc1cc(F)cc(F)c1)CCCC3,?,2%,i,-3%,?,nt,nt,nt,nt
O=C(NC1CCCc2c1[nH]c1ccc(Cl)cc21)c1ccncc1 (centres undefined),?,-1%,i,?,22µM*,?,-30%,-4%,-27%
COc1ccc(CNC(=O)CC[C@H]2CNC(=O)[C@@H]3[C@@H](CCN3CC(C)(C)C)N2C)cc1,i,-18%[88.5 µM],i,8%[70.6 µM],-4%[172 µM],nt,nt,nt,nt
CN(C)c1ccc(CN[C@H]2CO[C@H]3[C@@H]2OC[C@H]3OC(=O)Nc2ccc(Oc3ccccc3)cc2)cc1,?,-13%,i,?,?,?,?,-13%,22µM*
CC1=NS(=O)(=O)N(C)C=C1C(=O)OCc1noc(-c2ccccc2F)n1,?,4%,i,11µM*,-32%,19µM*,17µM*,-13%,14µM*
O=C(c1csc(N2CCN(c3ccccc3)CC2)n1)N1CCCCCC1,?,3%,i,10µM*,?,22µM*,22µM*,-11%,19µM*
O=C(NCCCc1ccccc1)c1cc(-c2cccs2)c2cccn2n1,?,i,nt,nt,?,nt,nt,nt,nt
COc1ccc(OCC(=O)N2CCC(Cc3nc(-c4ccc(F)cc4)no3)CC2)cc1,?,i,i,5.6µM*,?,4.3µM*,6.1µM*,2%,3.9µM*
Cc1noc(C)c1-c1cc2cc(CN(C)C)oc2c(NCc2cccnc2)n1,?,i,i,7%[70.6 µM],?,nt,nt,nt,nt
CN1CCC(CNc2ncc(C(C)(C)C(=O)O)c(N3CCOCC3)n2)C1 (centres undefined),-1%,-3%,i,5%,i,nt,nt,nt,nt
CC1=NS(=O)(=O)N(C)C=C1C(=O)OCc1nc(-c2ccccc2)oc1C,?,i,i,10µM*,?,12µM*,14µM*,5%,11µM*
CC(=O)N1CCC(c2nnc3n2C(C(=O)Nc2ccc(F)cc2)CC3)CC1 (centres undefined),-22%[138 µM],-16%[88.5 µM],nt,nt,-7%[172 µM],nt,nt,nt,nt
SMILES,NIH3T3 tox,GPT2 inh,FLuc inh,NPR1 antag,HEK293 tox,NPR1 antag cnf,Npr2 selectivity,FLuc inh counter,GloSensor ctrl
CC(C)N1C(=O)C2(CCCC2)C1C(=O)NCc1cccc(C(F)(F)F)c1 (centres undefined),-14%,i,i,3%,-4%,nt,nt,nt,nt
Cc1noc(C)c1S(=O)(=O)N1CCC2(CC1)CC(N1CCN(C)CC1)CCO2 (centres undefined),5%,-6%,i,0%,7%,nt,nt,nt,nt
O=C1OCC2=C1C(c1ccc(Cl)cc1)NC(=O)N2CC(=O)N1CCC(Cc2ccccc2)CC1 (centres undefined),?,i,i,13µM*,28µM*,19µM*,24µM*,-1%,19µM*
CN1CC[C@H](c2nnc(-c3ccccc3)o2)C1,-3%[230 µM],i,i,-10%[70.6 µM],i,nt,nt,nt,nt
COc1cccc([S+](=O)([O-])N2CCC3(CC2)C(=O)Nc2ccccc23)c1,?,?,i,13µM*,?,20µM*,20µM*,2%[86.2 µM],16µM*
COc1ccc(CN[C@@H]2C=C[C@@H](c3c(C)nn(-c4cccc(Br)c4)c3C)C2)cc1,?,2%,i,-21%,?,nt,nt,nt,nt
COc1ccc(C(=O)Nc2ccc(-c3noc([C@@H]4CCCN4Cc4ccc(Cl)cc4)n3)cn2)cc1,?,-14%,i,?,?,nt,nt,nt,nt
COc1cccc(-c2cn3cc(C(=O)NCc4ccc(Cl)cc4)nc3s2)c1,?,-3%[88.5 µM],nt,nt,?,nt,nt,nt,nt
COc1cccc(-c2cc(C(=O)NCC(F)(F)F)c3cnn(C)c3n2)c1,?,nt,nt,nt,-25%,nt,nt,nt,nt
Cc1nn(-c2ccccc2)c2c1C(C(C)C)N(C1CCN(C(=O)c3ccc(Cl)nc3)C1)C2=O (centres undefined),-26%,nt,nt,nt,?,nt,nt,nt,nt

# Screening data deposited in PubChem BioAssay by National Center for Advancing Translational Sciences (NCATS).
